# Source: PubChem BioAssay (Tox21)
# Inconclusive results are not listed. Entries that show only a call come without a potency. Where a structure was tested more than once in an assay, its records may differ in their call. Active and inactive are the calls of the source. Calls follow the shape of the dose curve; as a rule, active = well fitted activation curve with a large enough effect in the repeat runs; inconclusive = weak or mixed curves; inactive = flat fitted curve, though single readings scatter.
# Assay: Caspase-3/7 induction in HepG2 cells by small molecules, qHTS assay (AID 1346978); also: nearly all actives have a fitted effect of over 15% in size
# Settings: HepG2 caspase-3/7 activation, Caspase-Glo luminescence, 17 h; series mostly up to 92.4 µM
# Description: National Center for Advancing Translational Sciences [NCATS] NIH Chemical Genomics Center [NCGC] U.S. Environmental Protection Agency [EPA] National Institutes of Environmental Health Sciences [NIEHS] National Toxicology Program [NTP] Assay overview: Apoptosis is a process of programmed cell death and plays a central role in the development of multicellular organisms. It is a highly regulated process and induces cell death by activating caspases, which are the members of cysteine aspartic acid-specific protease (caspase) family. Caspases involved in apoptosis are classified by their mechanism of action as initiator caspases (caspase-2, -8, -9 and -10) and executioner caspases (caspase-3, -6, and -7). Inhibition of apoptosis results in number of cancers, autoimmune diseases, inflammatory diseases and viral infection. To identify small molecule compounds that induce apoptosis, a homogeneous, luminescent Caspase-Glo 3/7 assay was used. Wild type HepG2 cells were used to screen Tox21 libraries for identifying caspase-3/7 activity inducers.
# Assay Protocol Summary: HepG2 cells were dispensed at 2,000 per well in 5uL of culture medium into white solid bottom 1536-well plates (Corning Life Sciences, Corning, NY) using a Multidrop Combi (Thermo Scientific, Waltham, MA) dispenser. The assay plates were incubated at 37 C and 5% CO2 for 5hr, and then 23nL of compounds dissolved in DMSO and positive control were transferred using a Pintool station (Wako, San Diego, CA). The assay plates were incubated at 37C and 5% CO2 for 17hr. For caspase-3/7 activity read, 4uL of Caspase-Glo 3/7 reagent (Promega Corporation, Madison, WI) was added to each well of the assay plates using Flying Reagent Dispenser (FRD, Aurora Discovery, San Diego, CA) and incubated the assay plates at room temperature for 30min. The luminescence signal was quantified using a ViewLux plate reader (Perkin Elmer, Shelton, CT).
# Potency is read from the fitted curve at half-maximal effect.
row,Compound,Potency
1,CCCCCCCCC,inactive
2,Oc1c(Cl)cc(Cl)c(Cl)c1Cl,inactive
3,c1ccc2ccccc2c1,inactive
4,Cc1cc(O)c2c(c1)C(=O)c1cc(O)cc(O)c1C2=O,inactive
5,CC1(C)CC(N=C=O)CC(C)(CN=C=O)C1 (stereo not given),inactive
6,CC1COc2ccccc2N1C(=O)C(Cl)Cl (stereo not given),inactive
7,CCCCNC(N)=O,inactive
8,CC(=O)[C@@]1(O)CC[C@H]2[C@@H]3CCC4=CC(=O)CC[C@]4(C)[C@H]3CC[C@@]21C,inactive
9,CCCCCC/C=C/CCCCCCCC(=O)O,inactive
10,CC#C[C@]1(O)CC[C@H]2[C@@H]3CCC4=CC(=O)CCC4=C3[C@@H](c3ccc(N(C)C)cc3)C[C@@]21C,inactive
11,CN(CCOc1ccc(CC2SC(=O)NC2=O)cc1)c1ccccn1 (stereo not given),inactive
12,CC(C)n1c(/C=C/[C@@H](O)C[C@@H](O)CC(=O)O)c(-c2ccc(F)cc2)c2ccccc21,12.2 µM (active)
13,C/C=C(C)/C=C/C=C(C)C,inactive
14,CC1Cc2ccccc2N1NC(=O)c1ccc(Cl)c(S(N)(=O)=O)c1 (stereo not given),inactive
15,CC1=CC[C@H]2C[C@@H]1C2(C)C,inactive
16,CC(C)(CO)COC(=O)C(C)(C)CO,inactive
17,NC(=O)NNc1ccccc1,inactive
18,CC(C)(C)C1CCC(O)CC1 (stereo not given),inactive
19,CC1=C(CC(=O)O)c2cc(F)ccc2/C1=C\c1ccc(S(C)=O)cc1 (stereo not given),inactive
20,CCCCCCCCCC(=O)O,inactive

row,Compound,Potency
1,NCc1cccc(CN)c1,inactive
2,S=c1nc[nH]c2nc[nH]c12,inactive
3,NCCNCCNCCNCCN,inactive
4,CCCCC(CC)COC(=O)CCCCCCCC(=O)OCC(CC)CCCC (stereo not given),inactive
5,O=[N+]([O-])c1cccc(Cl)c1,inactive
6,CCCCC(CC)COC(=O)/C=C\C(=O)OCC(CC)CCCC (stereo not given),inactive
7,CC(=O)Nc1ccc(C(=O)O)cc1,inactive
8,O=C1O[C@H](CO)[C@@H](O)[C@H](O)[C@H]1O,inactive
9,CC(C)NCC(O)COc1cccc2ccccc12 (stereo not given),inactive
10,C[C@@H](O)[C@H]1C(=O)N2C(C(=O)O)=C(S[C@@H]3CN[C@H](C(=O)N(C)C)C3)[C@H](C)[C@H]12,inactive
11,COC(=O)Nc1nc2ccc(Sc3ccccc3)cc2[nH]1,inactive
12,CN(C)c1cccc(O)c1,inactive
13,CCCCCCCCCCC=CC1CC(=O)OC1=O (stereo not given),inactive
14,COC(=O)c1ccc(C(=O)OC)cc1,9.82 µM (active) and inactive
15,Cc1ccc(C)c(C)c1,inactive
16,OCCOCCOCCOCCO,inactive
17,CCC(C)C=O (stereo not given),inactive
18,c1ccc2[nH]cnc2c1,inactive
19,Oc1ccc2ccccc2c1N=Nc1ccccc1,inactive
20,Cc1cc(O)cc(C)c1Cl,inactive
